In PubChem BioAssay AID1159580 (chemical genetic matrix, 2015):
Among all 5,500 compounds or so, about 2,000 (36%) were called active. Roughly 18% stayed inconclusive and do not appear here. Cut-off read from the data, not from the text of the source: active = normalized growth mostly below about 0.91 (no sharp cut-off); inconclusive = no clear call, values can overlap the other calls; inactive = mostly above about 0.92. The list shows a part of the results.

Assay: chemical genetic growth profiling, strain panel (AID 1159580);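 note: tested at 20 µM; growth read once vehicle control cultures reached saturation at 30 °C; 1 = growth at the plate median or of vehicle wells; lower values mean less growth of the strain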
Settings: growth OD

Measured: normalized growth

Cc1cc(O)c(C)c(O)c1C(=O)O
inactive: S. cerevisiae deletion strains, locus YJR066W, strain TOR1, hits give low values 0.948 | S. cerevisiae deletion strains, locus YKL009W, strain mrt4, hits give low values 1.01 | S. cerevisiae deletion strains, locus YKL068W, hits give low values 0.982 | S. cerevisiae deletion strains, locus YKL085W, strain MDH1 (second series), hits give low values 0.997 | S. cerevisiae deletion strains, locus YKL085W, strain MDH1, hits give low values 0.997 | S. cerevisiae deletion strains, locus YKL160W, strain elf1, hits give low values 1.02 | S. cerevisiae deletion strains, locus YKR001C, strain vps1, hits give low values 0.971 | S. cerevisiae deletion strains, locus YKR026C, strain gcn3, hits give low values 0.983 | S. cerevisiae deletion strains, locus YKR091W, strain srl3, hits give low values 0.99 | S. cerevisiae deletion strains, locus YLL001W, strain dnm1, hits give low values 1.01 | S. cerevisiae deletion strains, locus YLL026W, hits give low values 1 | S. cerevisiae deletion strains, locus YLL041C, strain sdh2, hits give low values 0.999 | S. cerevisiae deletion strains, locus YLR027C, strain aat2, hits give low values 0.983 | S. cerevisiae deletion strains, locus YLR039C, strain RIC1, hits give low values 0.982 | S. cerevisiae deletion strains, locus YLR058C, strain SHM2, hits give low values 1.01 | S. cerevisiae deletion strains, locus YLR102C, strain apc9, hits give low values 0.987 | S. cerevisiae deletion strains, locus YLR113W, strain HOG1, hits give low values 0.99 | S. cerevisiae deletion strains, locus YLR221C, strain rsa3, hits give low values 0.991 | S. cerevisiae deletion strains, locus YLR258W, strain gsy2, hits give low values 0.994 | S. cerevisiae deletion strains, locus YLR262C, strain YPT6 (second series), hits give low values 0.944 | S. cerevisiae deletion strains, locus YLR262C, strain YPT6, hits give low values 0.972 | S. cerevisiae deletion strains, locus YLR268W, strain sec22, hits give low values 1.01 | S. cerevisiae deletion strains, locus YLR320W, strain mms22, hits give low values 0.983 | S. cerevisiae deletion strains, locus YLR342W, strain FKS1 (second series), hits give low values 0.972 | S. cerevisiae deletion strains, locus YLR342W, strain FKS1, hits give low values 0.977 | S. cerevisiae deletion strains, locus YLR357W, strain rsc2, hits give low values 0.956 | S. cerevisiae deletion strains, locus YLR370C, strain arc18, hits give low values 0.988 | S. cerevisiae deletion strains, locus YLR371W, strain rom2, hits give low values 1 | S. cerevisiae deletion strains, locus YLR384C, strain iki3, hits give low values 0.998 | S. cerevisiae deletion strains, locus YLR418C, strain cdc73, hits give low values 0.943 | S. cerevisiae deletion strains, locus YML016C, strain PPZ1, hits give low values 0.924 | S. cerevisiae deletion strains, locus YML032C, strain rad52, hits give low values 1.03 | S. cerevisiae deletion strains, locus YML120C, strain ndi1, hits give low values 0.975 | S. cerevisiae deletion strains, locus YML124C, strain tub3, hits give low values 0.989 | S. cerevisiae deletion strains, locus YMR058W, strain fet3, hits give low values 0.974 | S. cerevisiae deletion strains, locus YMR078C, strain ctf18, hits give low values 0.984 | S. cerevisiae deletion strains, locus YMR125W, strain sto1, hits give low values 0.982 | S. cerevisiae deletion strains, locus YMR129W, hits give low values 0.996 | S. cerevisiae deletion strains, locus YMR205C, strain PFK2, hits give low values 0.977 | S. cerevisiae deletion strains, locus YMR223W, strain ubp8, hits give low values 0.988 | S. cerevisiae deletion strains, locus YMR231W, strain pep5, hits give low values 0.985 | S. cerevisiae deletion strains, locus YMR263W, strain SAP30, hits give low values 1.02 | S. cerevisiae deletion strains, locus YMR307W, strain GAS1, hits give low values 1.01 | S. cerevisiae deletion strains, locus YNL067W, strain RPL9B, hits give low values 0.979 | S. cerevisiae deletion strains, locus YNL071W, strain lat1, hits give low values 0.994 | S. cerevisiae deletion strains, locus YNL153C, strain GIM3, hits give low values 0.988 | S. cerevisiae deletion strains, locus YNL183C, strain NPR1, hits give low values 0.972 | S. cerevisiae deletion strains, locus YNL209W, strain ssb2, hits give low values 0.986 | S. cerevisiae deletion strains, locus YNL233W, strain BNI4, hits give low values 0.998 | S. cerevisiae deletion strains, locus YNL248C, strain rpa49, hits give low values 0.996 | S. cerevisiae deletion strains, locus YNL250W, strain rad50, hits give low values 0.946 | S. cerevisiae deletion strains, locus YNL271C, strain bni1, hits give low values 0.969 | S. cerevisiae deletion strains, locus YNL298W, strain CLA4, hits give low values 0.98 | S. cerevisiae deletion strains, locus YNL307C, strain MCK1, hits give low values 0.98 | S. cerevisiae deletion strains, locus YNL322C, strain KRE1 (second series), hits give low values 0.965 | S. cerevisiae deletion strains, locus YNL322C, strain KRE1, hits give low values 1 | S. cerevisiae deletion strains, locus YNR049C, strain mso1, hits give low values 0.983 | S. cerevisiae deletion strains, locus YNR052C, strain pop2, hits give low values 0.966 | S. cerevisiae deletion strains, locus YOL012C, strain htz1 0.903 | S. cerevisiae deletion strains, locus YOL147C, strain pex11, hits give low values 1.01 | S. cerevisiae deletion strains, locus YOR001W, strain rrp6, hits give low values 1 | S. cerevisiae deletion strains, locus YOR061W, strain CKA2, hits give low values 1.01 | S. cerevisiae deletion strains, locus YOR069W, strain VPS5, hits give low values 0.99 | S. cerevisiae deletion strains, locus YOR070C, strain gyp1, hits give low values 0.989 | S. cerevisiae deletion strains, locus YOR080W, strain dia2, hits give low values 0.974 | S. cerevisiae deletion strains, locus YOR083W, strain WHI5, hits give low values 1.03 | S. cerevisiae deletion strains, locus YOR106W, strain vam3, hits give low values 0.972 | S. cerevisiae deletion strains, locus YOR136W, strain idh2, hits give low values 0.986 | S. cerevisiae deletion strains, locus YOR144C, strain elg1, hits give low values 0.986 | S. cerevisiae deletion strains, locus YOR184W, strain ser1, hits give low values 1.05 | S. cerevisiae deletion strains, locus YOR231W, strain MKK1, hits give low values 1.03 | S. cerevisiae deletion strains, locus YOR265W, strain rbl2, hits give low values 1 | S. cerevisiae deletion strains, locus YOR270C, strain vph1, hits give low values 0.802 | S. cerevisiae deletion strains, locus YOR290C, strain snf2, hits give low values 0.956 | S. cerevisiae deletion strains, locus YOR316C, strain cot1, hits give low values 0.977 | S. cerevisiae deletion strains, locus YPL051W, strain arl3, hits give low values 1.02 | S. cerevisiae deletion strains, locus YPL055C, strain LGE1, hits give low values 1.01 | S. cerevisiae deletion strains, locus YPL078C, strain atp4, hits give low values 1 | S. cerevisiae deletion strains, locus YPL106C, strain sse1, hits give low values 0.926 | S. cerevisiae deletion strains, locus YPL240C, strain hsp82, hits give low values 1 | S. cerevisiae deletion strains, locus YPL256C, strain CLN2, hits give low values 1.03 | S. cerevisiae deletion strains, locus YPR119W, strain clb2, hits give low values 0.997 | S. cerevisiae deletion strains, locus YPR141C, strain kar3, hits give low values 0.973 | S. cerevisiae deletion strains, locus YPR163C, strain tif3, hits give low values 0.969 | S. cerevisiae deletion strains, locus YPR167C, strain met16, hits give low values 0.972 | S. cerevisiae deletion strains, strain wtn01, hits give low values 1.01 | S. cerevisiae strains, strain wild type, hits give low values 1
